Source: PubChem BioAssay
The entries come from a sample that favours hits as a whole.
Tg IFNy HTS: inhibitors of Toxoplasma gondii growth with IFN-gamma. Toxoplasma gondii growth in IFN-gamma-treated host cells; stronger effect = lower value. 3.8% of 69,000 active. activity change, negative = inhibition, % (test concentration not listed). AID 1259416; in the data active = activity change below about -70%, passing the limit was not always enough;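 also: host cells are HeLa cells infected with Toxoplasma gondii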
Active calls of the source: *; i = inactive; ! = a repeat was not active.

SMILES	Tg IFNy HTS
Cc1ccc(NC(=O)c2ccc(CN3CCN(C)CC3)cc2)cc1Nc1nccc(-c2cccnc2)n1	-38
O=C(O)c1ccccc1/C=C/c1cccs1	40
COc1ccc2c3c([nH]c2c1)[C@@H](CO)N(C)CC31CCN(S(=O)(=O)c2cn(C)cn2)CC1	141
CC[C@H](NC(=O)c1c(O)c(-c2ccccc2)nc2ccccc12)c1ccccc1	19
CCc1c(C)nn(CCNC(=O)c2ccc3cccc(F)c3n2)c1C	48
Cc1nc(-c2ccc(F)cc2)sc1CCNC(=O)c1ccccc1Br	-14
O=c1c(Nc2ccccc2)c(Nc2ccccc2)c1=O	-82*
Cc1nnc(-c2ccc3ccn(CC(=O)N4CCN(c5ncccn5)CC4)c3c2)o1	129
CCN1CCOCC12CCN(C(=O)Cc1ccsc1)CC2	100
CCC(CC)C(=O)Nc1cc(Cl)ccc1OC	-3
COc1ccc(C(=O)NCCc2csc(-c3ccc(F)cc3)n2)c(OC)c1	-97*
CCOc1ccc(C(=O)C(C)=O)c(OCC)c1	34
O=C(O/N=C1/CCCc2occc21)c1ccccc1	10
O=C(NCc1ccc(F)cc1F)c1cc(-c2cnc(N3CCCC3)nc2)cn1CC1CC1	-103*
NC(=O)c1cc(Cl)c(Cl)cc1C(N)=O	0
COc1ccc(S(=O)(=O)Nc2ccc3c(c2)OC[C@@H](C)NC[C@H](C)[C@@H](OC)CN(C)C3=O)cc1	71
CCc1cc(=O)oc2cc(OCC=C(C)C)ccc12	21
Cc1ccc(Cl)cc1NC(=O)C(=O)NCCc1csc(-c2cccc(F)c2)n1	-64
Clc1ccc(Nc2nc(Nc3ccc(Cl)cc3)nc(Oc3ccccc3)n2)cc1	-100*
CC(CN1CCOCC1)NC(=O)Cc1sc(N)nc1-c1ccc2c(c1)OCCO2 (centres undefined)	10
COc1cccc(CCC(=O)N2CCC(c3nc(C(=O)N(C)C)c(C)o3)CC2)c1	-36
CC(C(=O)Nc1ncc(Cc2ccccc2Cl)s1)N1CCOCC1 (centres undefined)	-22
COCCN1C(=O)CCc2cc(NS(=O)(=O)c3ccc(C)cc3)ccc21	39
CC(=O)Nc1ccc(S(=O)(=O)CCC(=O)OCC(=O)c2cccs2)cc1	-17
CSc1ccc(C2c3[nH]c4ccccc4c3CCN2C(=O)c2cccc(Cl)c2)cc1 (centres undefined)	-18
SMILES	Tg IFNy HTS
C[C@H](CO)N1C[C@H](C)[C@H](CN(C)Cc2ccc(-c3ccccc3)cc2)Oc2ccc(N(C)C)cc2CC1=O	-83*
Cc1c(C2CCN(CCc3ccccc3)CC2)noc1-c1ccc(Cl)cc1	-76*!
Cc1ncc(C(=O)N2CCCC(CCc3ccc(F)cc3)C2)s1 (centres undefined)	-14
C[C@H](CO)N1C[C@H](C)[C@H](CN(C)Cc2ccc3c(c2)OCO3)OCCCC[C@H](C)Oc2ccc(NS(=O)(=O)c3cn(C)cn3)cc2C1=O	111
COc1ccc(CN(C)C[C@@H]2OCCCC[C@@H](C)Oc3ccc(NC(=O)C4CCCCC4)cc3C(=O)N([C@@H](C)CO)C[C@H]2C)cc1	-3
COCC1CN(Cc2cc(C)on2)Cc2nnn(CC3CC3)c21 (centres undefined)	-5
CCOc1ccccc1C(=O)Nc1ccc(-c2nc(Cn3nc(C)cc3C)c(C)o2)cc1	44
CC(c1ccon1)N(C)CC(=O)Nc1nc2ccccc2[nH]1 (centres undefined)	19
Cc1[nH]c2ccccc2c1C(=O)CSc1nc2ccccc2o1	-39
COCC(=O)N1[C@@H]2c3ccc(-c4ccncc4)c(=O)n3C[C@@H]2[C@@H](CO)[C@@H]1C(=O)Nc1ccccc1	-5
CC1CCN(C(=O)c2nc(-c3ccc(Cl)cc3)n3c2CCCCC3)CC1	22
Cc1cc(C)cc(C(=O)Nc2ccc(-c3nc(Cn4nc(C)cc4C)c(C)o3)cc2)c1	-97*
COC(=O)c1c(NC(C)c2cccc(OC)c2)c2cccc(Cl)c2[nH]c1=O (centres undefined)	-36
CN1C(=O)c2cc(NC(=O)c3ccc4c(c3)OCO4)ccc2OC[C@H]2O[C@@H](CC(=O)O)CC[C@H]21	12
COc1ccc(CN(C(=O)c2cc(C(C)C)c3nncn3n2)C2CCN(C)CC2)cc1	6
O=C(c1ccc2[nH]ccc2c1)N1CCCN(C2CCN(CC3CC3)C2=O)CC1 (centres undefined)	-9
COc1cccc(-c2ccc3c(c2)O[C@H](CN(C)Cc2cccnc2)[C@@H](C)CN([C@@H](C)CO)S3(=O)=O)c1	-64
O=C(Nc1cccc(F)c1)c1c(O)c2cccnc2n(-c2ccc(F)cc2)c1=O	46
O=C(CCN1Cc2ccccc2C1=O)Nc1cnn(Cc2ccc(F)cc2)c1	-15
Cc1cccc(C(=O)Nc2ccc(-c3nc(Cn4nc(C)c(C)c4C)c(C)o3)cc2)c1	-91*
O=C(NC(=O)c1ccccc1F)OCc1ccc(Cl)cc1Cl	-37
COCc1cc(CNC(=O)C(=O)N2CCc3ccccc32)[nH]n1	2
COCCN(CC1CCCO1)C(=O)c1sc2ncn(C)c(=O)c2c1C (centres undefined)	2
CCn1c(CCNC(=O)Cc2c(F)cccc2Cl)nnc1SC	-3
CCN1c2ccc(C)cc2C(=O)NC12CCN(C(=O)c1cc(C)cc(C)c1)CC2	-20
CC(=O)OC(C)(C)[C@@H]1Cc2cc3ccc(=O)oc3cc2O1	13
CCc1ccc(OCc2ccccc2C(=O)Nc2ccc3nc(C)cc(N)c3c2)cc1	-74*
